Screen size: about 3,400 compounds; about 840 (25%) were called active. About 11% were inconclusive and are not listed. The list is a sample of the results. Measured potencies and affinities stand elsewhere. Unmarked numbers belong to inactive results.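 Rule for the calls: active = fitted half-maximal concentration of signal decrease at or below twice the sample's top tested concentration; inconclusive = flat curve between -70 and -30 percent, or poor fit; inactive = flat within 30 percent, signal rise, or potency above limit.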

The experiment is described as follows: T. gondii growth inhibition with IFN-gamma, dose response, cell-based, ME49Luc, HeLa, luciferase, 72 h (AID 1259418). As to conditions: T. gondii ME49Luc in IFN-y HeLa, active compounds read low, -100% = high-dose IFN-γ control wells; at 19.5 µM unless noted.
With `CCOC(=O)c1cccc(NC(=O)Nc2ccc(-c3nc(-c4ccc(C)cc4C)co3)cc2)c1`, the max activity is -3.92% [at 1.35 µM].

For the molecule `CCOc1ccc(-c2nc(CN3CCN(C(=O)Nc4cccc(C)c4C)CC3)c(C)o2)cc1`, the max activity was -7.65% [at 0.68 µM]. With `O=C(CC1Nc2c3ccccc3nc(=S)n2C1=O)NCCc1ccccc1` (configuration not stated), the max activity was -10.8% [at 0.68 µM]. `Cc1ccc(C)c(-c2coc(-c3ccc(NC(=O)NCc4cccc(F)c4)cc3)n2)c1`: the max activity is 9.05%. Then `Cc1oc(-c2cccc(Cl)c2)nc1CSc1nc2c(c(=O)[nH]1)CN(C(C)C)CC2`, with 17.7% [at 0.68 µM]; and `COc1ccc(-c2nc(Nc3ccc(F)cc3)c3ccccc3n2)cc1`, with -11.2% [at 2.6 µM]. Regarding `CCOc1ccc(Nc2nc(-c3ccc(OC)cc3)nc3ccccc23)cc1`, the max activity is 9.36%.

With `COc1ccc(-c2nc(Nc3ccc(Cl)cc3)c3ccccc3n2)cc1`, the max activity is 10.4% [at 0.35 µM]. Then `COc1ccc(-c2nc(Nc3ccc(C)c(Cl)c3)c3ccccc3n2)cc1`, with 13% [at 0.35 µM]. Then `O=C(Cc1cccc(F)c1)N1CCC2(CC1)Nc1cc(F)ccc1-n1cccc12`, with -7.02% [at 2.6 µM]; and `CCOc1ccccc1CNc1nc(-c2ccc(Cl)cc2)nc2ccccc12`, with 22.2%. To `COc1ccccc1NC(=O)Nc1ccc(-c2nc(-c3ccccc3)co2)cc1` belongs 62.5% [at 10 µM]. Turning to `COc1cccc(CC(=O)Nc2ccc(-c3nc(-c4cc(C)ccc4C)co3)cc2)c1`, the max activity is -7.87%. On to `CCC(C)Nc1nc(-c2ccc(Cl)cc2)nc2ccccc12` (configuration not stated), for which the max activity is -11.3% [at 10 µM].

As for `CN1[C@@H]2c3ccc(/C=C/c4ccccc4)c(=O)n3C[C@H]1[C@H](CO)[C@H]2C(=O)NC1Cc2ccccc2C1`, the max activity was 43.1% [at 5 µM]. In the case of `CCCNC(=O)[C@H]1[C@H](CO)[C@H]2Cn3c(ccc(C4=CCCCC4)c3=O)[C@H]2N1Cc1ccccc1F`, the max activity is 16.8% [at 10 µM]. As to `O=C(CCn1cnc2cc(-c3noc(-c4cccc5[nH]ccc45)n3)ccc21)N1CCCC1`, the max activity was -15.6% [at 0.35 µM]. To `O=C(CCn1cnc2cc(-c3noc(CCc4c[nH]c5ccccc45)n3)ccc21)N1CCCC1` belongs -14.5% [at 0.16 µM]; to `COc1ccc(NC(=O)Nc2ccc(-c3nc(-c4ccc(C)cc4)co3)cc2)cc1`, 43.2% [at 10 µM]; to `CC(C)NC(=O)N1CCC2(CC1)OCCN(CCO)c1ccccc12`, 20.9%. Then `Cc1ccc(NC(=O)Nc2ccc(-c3nc(-c4ccccc4)co3)cc2)cc1`, with 19.9% [at 0.16 µM]; and `N#Cc1ccc(-c2ccc3c(c2)[C@H]2[C@H](CCN2C(=O)C2CCCCC2)[C@@H](CO)N3)cc1`, with 27.2% [at 10 µM]. In the case of `COc1ccc(-c2nc(Cn3nnc(-c4nc(-c5ccc(Cl)cc5)no4)c3C)c(C)o2)cc1`, the max activity was 6.38%. Then `CCC(C(=O)N1CCC[C@@H]1C(=O)NCCc1csc(C)n1)c1ccccc1` (some centres not stated), with 9.81% [at 0.35 µM]; and `COc1cc(-c2noc(-c3nnn(Cc4nc(-c5ccccc5)oc4C)c3C)n2)cc(OC)c1OC`, with 6.25% [at 0.35 µM]. Then `COc1ccc2c(c1)NC1(CCN(C(=O)c3ccc(C)c(F)c3)CC1)c1cccn1-2`, with 5.27% [at 0.68 µM]; and `Cc1ccccc1Cn1cccc1CNS(=O)(=O)c1ccc2c(c1)CCC(=O)N2`, with 13.6% [at 2.6 µM]; and `O=C(CCC1N=C2c3ccccc3N=C(SCc3cccc(Cl)c3)N2C1=O)NCc1ccco1` (configuration not stated), with 24.8% [at 5 µM].

In the case of `O=C(CC1N=C2c3ccccc3N=C(SCc3cccc(F)c3)N2C1=O)NCc1cccs1` (configuration not stated), the max activity was -23.9% [at 5 µM]. Then `NC(=O)C1(N2CCCCC2)CCN(c2ncc(NC(=O)c3cccc(Cl)c3)cc2C(=O)O)CC1`, with 5.69%; and `COc1ccc(-c2nc(N3CCc4ccccc43)c3ccccc3n2)cc1`, with -12.2% [at 0.35 µM]; and `CCS(=O)(=O)N1CCC(C(=O)NCCc2csc(-c3cccs3)n2)CC1`, with -17.6%. Then `COc1ccc(-c2nc(Nc3ccc(F)cc3F)c3ccccc3n2)cc1`, with 10.1%; and `Cc1ccc2c(c1C)-n1cccc1C1(CCN(C(=O)c3ccc(Br)cc3)CC1)N2`, with 7.92% [at 0.16 µM]. Then `COc1cc(C(=O)Nc2ccc(-c3nc(-c4ccc(C)cc4)co3)cc2)cc(OC)c1OC`, with 54.9% [at 10 µM]; and `C[C@@H]1CN([C@@H](C)CO)C(=O)c2cccc(NC(=O)NC3CCCCC3)c2O[C@H]1CN(C)Cc1ccc(C(F)(F)F)cc1`, with 7.51%; and `C[C@H]1CN([C@@H](C)CO)C(=O)c2cccc(NC(=O)c3ccc(-c4nccs4)cc3)c2O[C@@H]1CN(C)C(=O)Nc1ccc(C(F)(F)F)cc1`, with 30.7% [at 5 µM]. In the case of `CCCN(CCC)c1nc(-c2ccc(Cl)cc2)nc2ccccc12`, the max activity is 25.7%.

For `COc1ccc(-c2nc(Cn3nnc(-c4nc(-c5cccc(F)c5)no4)c3C)c(C)o2)cc1`, the max activity is 5.24% [at 10 µM]. Then `CCOc1ccccc1NC(=O)Nc1ccc(-c2nc(-c3ccc(C)cc3)co2)cc1`, with -10.4%; and `O=C(CC1CC1)N[C@H]1CN(C(=O)c2ccoc2)C[C@@H]2CCCO[C@H]21`, with 19.7%; and `CCc1onc(C)c1C1CCCN1C(=O)c1cc(C(F)(F)F)nn1C` (configuration not stated), with 5.66% [at 0.16 µM]. As for `O=C(Nc1ccc(-c2nc(-c3ccccc3)co2)cc1)Nc1ccccc1Cl`, the max activity was 29.7% [at 10 µM]. To `NCCNC(=O)c1nc(-c2ccc(Br)o2)no1` belongs 8.96% [at 10 µM]. To `Cc1nc(-c2ccc(F)cc2)sc1-c1ccc(SCc2c(F)cccc2Cl)nn1` belongs 12.7% [at 0.68 µM]; to `COc1cccc(-c2nc(C)c(-c3ccc(SCc4ccc(Br)cc4)nn3)s2)c1`, -17.9%.

Consider `COc1cccc(-c2nc(C)c(-c3ccc(SCc4ccc(C(F)(F)F)cc4)nn3)s2)c1`, for which the max activity is 7.57% [at 0.16 µM]. For `COc1ccc(-c2nc(C)c(-c3ccc(SCc4c(F)cccc4Cl)nn3)s2)cc1`, the max activity was 6.69% [at 0.16 µM]. Take `COc1cccc(-c2nc(C)c(-c3ccc(SCc4ccc(Cl)cc4Cl)nn3)s2)c1`: the max activity was -7.13% [at 1.35 µM]. To `COc1cccc(-c2nc(C)c(-c3ccc(SCc4ccc(C)cc4)nn3)s2)c1` belongs 22.3% [at 10 µM]; to `Cc1nc(-c2ccc(F)cc2)sc1-c1ccc(SCc2ccc(F)cc2)nn1`, 12.7% [at 5 µM]. To `COc1ccc(-c2nc(C)c(-c3ccc(SCc4ccc(C)cc4)nn3)s2)cc1` belongs 10.6% [at 2.6 µM]. For the molecule `Cc1ccc(C)c(-c2coc(-c3ccc(NC(=O)Nc4cc(F)ccc4F)cc3)n2)c1`, the max activity is 18.4% [at 0.16 µM]. To `CCOc1cc(C(=O)Nc2ccc3c(c2)CCC(=O)N3)cc(OCC)c1OCC` belongs 7.32%. As for `Cc1ccc(-c2coc(-c3ccc(NC(=O)CC(C)C)cc3)n2)cc1`, the max activity was 33%. Then `Clc1ccc(-c2nc(NCc3cccnc3)c3ccccc3n2)cc1`, with -32.4% [at 0.35 µM]; and `COc1ccc(-c2nc3c(s2)CN(S(=O)(=O)c2cccs2)CC3)cc1`, with 12.1% [at 0.16 µM]; and `O=S(=O)(c1cccs1)N1CCCCN2[C@H](C1)[C@@H](c1ccc(/C=C/c3ccccc3)cc1)[C@@H]2CO`, with 11.8% [at 10 µM]. As for `COCCCN1CCc2nc(SCc3nc(-c4cccc(Cl)c4)oc3C)[nH]c(=O)c2C1`, the max activity was 33.5% [at 0.35 µM]. To `O=C(NCC1CC1)C1CN(C(=O)c2ccoc2)CC12CCOCC2` (configuration not stated) belongs 17.9% [at 10 µM]. Turning to `Cc1ccc(-n2ncc3c(NC4CCCCCCCCCCC4)ncnc32)c(C)c1`, the max activity is 53.2% [at 10 µM].

For the molecule `Oc1[nH]c2ccccc2c1N=Nc1nc(Nc2ccccc2)nc(N2CCOCC2)n1`, the max activity is 12.6% [at 10 µM]. To `CCN(CC)Cc1cn2c(n1)CN(C(=O)c1cnc(C)cn1)CC2` belongs -25.1% [at 10 µM]; to `CCc1nc(OCC(=O)Nc2cccc(C)c2C)c2ccccc2n1`, 34.5%; to `COc1ccccc1CNC(=O)CCC1N=C2c3ccccc3N=C(SCc3cc(=O)n4ccccc4n3)N2C1=O` (configuration not stated), -7.46% [at 0.16 µM]. To `CN1CCCN(C(=O)c2cc3c(c4ccccc4n3CC3CC3)n2S(C)(=O)=O)CC1` belongs 11.9% [at 5 µM]. With `CC(C)c1cc(C2CCCN2C(=O)c2cc(C(F)(F)F)nn2C)on1` (configuration not stated), the max activity is 9.25% [at 0.35 µM]. To `COc1ccc(NC(=O)CN2CCC3(CC2)N=C(c2ccc(F)cc2)C(=O)N3)cc1` belongs -27.9% [at 1.35 µM]; to `O=C(NCCc1csc(-c2ccccc2)n1)[C@H]1CCCN1C(=O)c1ccc(F)cc1`, -10.4% [at 0.16 µM]; to `O=C(NCCc1csc(-c2ccccc2)n1)[C@H]1CCCN1C(=O)c1ccc(Br)cc1`, -11% [at 0.16 µM]. With `Cc1nc(CCNC(=O)[C@H]2CCCN2C(=O)c2ccc(F)cc2)cs1`, the max activity was -9.63% [at 0.16 µM].

As for `Cc1nc(CCNC(=O)[C@H]2CCCN2C(=O)c2cccc(Br)c2)cs1`, the max activity is 23.4% [at 0.16 µM].

The values above are taken from PubChem BioAssay AID1259418 (Broad Institute, 2018).
